The sample as a whole holds a higher share of hits than the screen did.
Dicer inh – blocks human Dicer maturation of pre-miR-21 | 47,000 compounds, 6% hits | AID 1347074 | cat-ELCCA pre-miR-21 Dicer processing, chemiluminescence; stronger effect = higher value | Q9UPY3 | z-score at 25 µM; in the data active means z-score above about 3, passing the limit was not always enough;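 further: plate controls were vehicle for no effect and no enzyme for full effect; higher signal means more uncleaved substrate so more Dicer inhibition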
Target sequence (Q9UPY3 whole entry, looked up): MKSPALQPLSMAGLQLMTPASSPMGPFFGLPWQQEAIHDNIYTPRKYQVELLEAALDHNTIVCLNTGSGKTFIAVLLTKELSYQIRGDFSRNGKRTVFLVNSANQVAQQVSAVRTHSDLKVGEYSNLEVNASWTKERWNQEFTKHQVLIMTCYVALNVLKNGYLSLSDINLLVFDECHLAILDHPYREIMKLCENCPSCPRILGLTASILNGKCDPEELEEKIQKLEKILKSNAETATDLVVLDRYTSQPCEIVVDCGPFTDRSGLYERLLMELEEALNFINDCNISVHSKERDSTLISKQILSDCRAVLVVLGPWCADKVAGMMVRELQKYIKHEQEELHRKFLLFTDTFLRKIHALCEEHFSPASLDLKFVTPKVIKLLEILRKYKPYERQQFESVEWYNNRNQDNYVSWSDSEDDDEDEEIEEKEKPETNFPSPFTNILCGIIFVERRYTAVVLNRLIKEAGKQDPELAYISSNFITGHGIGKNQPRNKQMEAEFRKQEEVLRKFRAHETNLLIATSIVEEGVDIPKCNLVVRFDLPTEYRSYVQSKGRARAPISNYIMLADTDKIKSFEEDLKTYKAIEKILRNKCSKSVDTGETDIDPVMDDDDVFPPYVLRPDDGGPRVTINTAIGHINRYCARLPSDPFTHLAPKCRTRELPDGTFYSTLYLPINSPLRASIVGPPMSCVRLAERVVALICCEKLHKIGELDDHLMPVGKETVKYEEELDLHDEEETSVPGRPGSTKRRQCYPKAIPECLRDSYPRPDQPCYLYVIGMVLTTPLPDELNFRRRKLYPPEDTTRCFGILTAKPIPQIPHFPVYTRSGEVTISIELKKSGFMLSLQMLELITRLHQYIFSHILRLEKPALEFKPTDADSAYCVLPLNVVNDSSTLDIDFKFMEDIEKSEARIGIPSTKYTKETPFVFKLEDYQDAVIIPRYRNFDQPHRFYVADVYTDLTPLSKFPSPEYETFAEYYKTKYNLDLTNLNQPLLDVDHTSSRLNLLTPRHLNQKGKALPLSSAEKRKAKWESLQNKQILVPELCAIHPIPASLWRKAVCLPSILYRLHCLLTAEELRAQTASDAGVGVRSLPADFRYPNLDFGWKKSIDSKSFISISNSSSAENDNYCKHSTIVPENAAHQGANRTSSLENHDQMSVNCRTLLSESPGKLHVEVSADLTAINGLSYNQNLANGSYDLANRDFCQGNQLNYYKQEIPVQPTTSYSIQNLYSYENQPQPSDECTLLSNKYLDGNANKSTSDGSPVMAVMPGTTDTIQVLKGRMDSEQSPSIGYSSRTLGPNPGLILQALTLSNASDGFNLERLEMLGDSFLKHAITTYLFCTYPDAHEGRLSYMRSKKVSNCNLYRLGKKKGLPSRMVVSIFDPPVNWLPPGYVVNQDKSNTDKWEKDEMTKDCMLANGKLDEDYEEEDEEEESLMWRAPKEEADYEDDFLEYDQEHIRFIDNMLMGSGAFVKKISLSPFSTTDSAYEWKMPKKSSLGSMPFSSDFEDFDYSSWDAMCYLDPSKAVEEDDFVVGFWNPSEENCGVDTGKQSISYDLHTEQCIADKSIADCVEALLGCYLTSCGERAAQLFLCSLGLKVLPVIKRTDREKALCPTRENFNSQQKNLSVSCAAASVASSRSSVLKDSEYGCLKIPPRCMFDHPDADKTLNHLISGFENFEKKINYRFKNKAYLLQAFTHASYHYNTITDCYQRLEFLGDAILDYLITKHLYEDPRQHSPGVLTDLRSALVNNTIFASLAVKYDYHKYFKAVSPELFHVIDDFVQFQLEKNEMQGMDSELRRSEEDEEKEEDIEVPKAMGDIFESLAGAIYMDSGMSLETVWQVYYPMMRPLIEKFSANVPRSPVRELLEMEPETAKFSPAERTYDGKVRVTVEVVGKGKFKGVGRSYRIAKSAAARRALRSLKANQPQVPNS
Numbers without * were called inactive.

SMILES | Dicer inh
COc1ccc(Cc2nnc(Nc3ccc(Cl)cc3Cl)o2)cc1OC | 3.9*
c1ccc(N2CCN(c3c4c(nc5ncnn35)CCC4)CC2)cc1 | -1.4
CCOC(=O)c1cc2n(n1)C(C(F)(F)F)CC(c1ccccc1)N2 (stereo not drawn) | 2.8
CCn1c(NCc2cc(Cl)ccc2O)nc2ccccc21 | 3*
Cc1ccc(C)c(N2C(=O)C3C4c5ccccc5C(c5ccccc54)C3C2=O)c1 (stereo not drawn) | 1.3
CC(C)(C)c1cc2nc(C(F)(F)F)cc(N/N=C/c3ccc(Cl)cc3)n2n1 | -1.4
O=c1[nH]cnc2c1cnn2-c1ccc(F)cc1 | 1.3
O=C1CC(N2CCCCC2)C=C1Nc1ccccc1 (stereo not drawn) | 0.24
COc1ccc(OC)c(CN2CCN(Cc3c[nH]c4ccccc34)CC2)c1 | 2.6
COc1ccc(-c2cc(C(F)F)n3ncc(C(=O)N(C)Cc4cnn(C)c4)c3n2)cc1 | 0.99
O=C(Nc1ccccc1Oc1ccc(Cl)cc1Cl)c1cc(Cl)sc1Cl | -0.24
Cc1nc(C)c(-c2csc(Nc3ccccc3)n2)s1 | 5.1*
COCc1cc(C(=O)Nc2ccc(Cl)cc2)cc2c1OCOC2 | 1.3
COc1ccc(N2C(=O)CC(N3CCCCC3)C2=O)cc1 (stereo not drawn) | 0.16
CC1(C)CN=C(NC2CCCCC2)S1 | -1.6
CC(C)OC(=O)C(C)Oc1ccc2c(=O)c(Oc3ccccc3Br)coc2c1 (stereo not drawn) | -0.2
O=c1c(-c2nc3ccccc3s2)coc2c(CN3CCCCC3)c(O)ccc12 | 0.4
O=C(NC(=O)c1c(F)cccc1Cl)Nc1cc(F)c(Br)cc1F | -0.24
Cc1nc(C(F)(F)F)ccc1-c1nnc(SCc2cc(F)cc(F)c2)o1 | -0.28
CCN(CC)C(=O)Cn1cnc2c1c(=O)n(C)c(=O)n2C | 1.1
CCC(C)OC(=O)COc1ccc2c(=O)c(Oc3ccccc3Cl)coc2c1 (stereo not drawn) | -1.8
CC1=C(C(=O)OCC(C)C)C(c2coc3ccccc3c2=O)C2=C(CC(c3cccs3)CC2=O)N1 (stereo not drawn) | 1.3
Cc1nc(C)n(C)c(=O)c1-c1ccccc1 | -0.31
NNC(=S)NCCc1ccc(Cl)cc1 | 4.5*
COc1ccc(N2C(=O)C3C4c5ccccc5C(CO)(c5ccccc54)C3C2=O)cc1 (stereo not drawn) | -0.87
SMILES | Dicer inh
Cc1cccc(NC(c2ccccc2C)c2ccc3ccc(C)nc3c2O)n1 (stereo not drawn) | 5.3*
CN(C)/C=C/C(=O)c1ccc(Cl)c(Cl)c1 | 4.9*
COc1cccc(OCCSc2n[nH]c3nc4ccccc4n23)c1 | -0.61
O=C(CSc1nc2ccccc2nc1N1CCCCC1)NCC1CCCO1 (stereo not drawn) | 3.1*
COc1nc(C)ccc1-c1noc(-c2ccc(F)cc2)n1 | 0.46
O=C(c1nn2c(c1Br)NC(c1ccccc1)CC2C(F)(F)F)N1CCOCC1 (stereo not drawn) | 5.2*
Cc1cc(C)nc(N2CCN(c3nc(C)cc(C)n3)CC2)n1 | 4.2*
C=CCNc1nc2c(c(=O)[nH]c(=O)n2C)n1CC(O)CO (stereo not drawn) | 0.87
CCOc1cc(C2C(C(=O)OC3CCCC3)=C(C)NC3=C2C(=O)CCC3)cc(Br)c1O (stereo not drawn) | 1.7
COc1cc(C(=O)NNS(=O)(=O)c2ccccc2C)c(-n2c(C)ccc2C)cc1OC | -0.67
OCCCNC(=S)Nc1cc(Cl)c(Cl)cc1Cl | -0.62
COc1cc(C(C)(C)C)c(OC)cc1C(C)(C)C | 0.01
Oc1ccc(C2Oc3ccccc3C3CC(c4ccccc4O)=NN32)cc1 (stereo not drawn) | 18*
COC(=O)c1cc(=O)n2[nH]cnc2n1 | -0.39
CC(C)CNCC1COc2ccccc2O1 (stereo not drawn) | 1.4
CCOc1ccc(/C(O)=C2\C(=O)C(=O)N(c3nnc(C)s3)C2c2ccc(F)cc2)cc1 (stereo not drawn) | 1.3
CCOCCOC(=O)C(C)Oc1ccc2c(=O)c(Oc3cc(C)c(Cl)c(C)c3)coc2c1 (stereo not drawn) | -0.19
COc1cc(OC)cc(-c2nc(-c3cccc(C)c3)no2)c1 | -0.47
O=C1C(=O)N(CCCn2ccnc2)C(c2ccc(F)cc2)/C1=C(\O)c1ccc(F)cc1 (stereo not drawn) | -0.45
COc1cc(C2c3c(oc4ccccc4c3=O)C(=O)N2Cc2ccc(F)cc2)ccc1O (stereo not drawn) | 1.1
CC1CN(c2nc3ccccc3nc2SCC(=O)NC2CCCC2)CC(C)O1 (stereo not drawn) | 1.7
COC(=O)c1ccc(Cl)cc1N(Cc1c(F)cccc1Cl)S(C)(=O)=O | -0.22
CCCCOC(=O)CCCN1C(=O)S/C(=C/c2ccccc2)C1=S | -0.37
Cc1cccc(-c2nc3n(n2)C(c2ccc(O)cc2)C2=C(CCCC2=O)N3)c1 (stereo not drawn) | 0.2
CNC(=S)N/N=C/c1c(C)cccc1Cl | 1.6
SMILES | Dicer inh
Cc1ccc(C2CC(=O)c3cnc4c(-c5ccccc5)c(C)nn4c3C2)cc1 (stereo not drawn) | 1.4
COc1ccc(S(=O)(=O)N2CCSC2c2cc(OC)ccc2OC)cc1 (stereo not drawn) | 3.7*
CCOC(=O)Oc1ccc2c(=O)c(Oc3ccc(C(C)(C)C)cc3)coc2c1 | 1.5
CCCOC(=O)C1=C(C)NC2=C(C(=O)CC(c3ccccc3OC)C2)C1c1coc2ccccc2c1=O (stereo not drawn) | 6*
Cc1ccccc1NC1=NS(=O)(=O)c2ccccc21 | -2.4
O=c1nc2sc3ccccc3n2c(=O)n1-c1ccccc1 | 0.06
CC1(C)Cc2c(c(N3CCOCC3)nc3sc(C(=O)Nc4ccccc4)c(N)c23)CO1 | 2.3
CN(C)c1nc(N(C)C)nc(N(C)C)n1 | 1.9
Cc1ccc2ccc(C(Nc3ccccn3)c3ccccc3F)c(O)c2n1 (stereo not drawn) | 12
Nc1nc(-c2ccc3c(c2)Cc2ccccc2-3)cs1 | -1.5
Cc1cccn2cc(-c3ccc(NS(=O)(=O)c4ccc(Br)cc4)cc3)nc12 | 7.9*
O=C(Oc1ccc2c(c1)OCC2=O)c1cccs1 | -0.61
CCCCn1c(=O)oc2ccc(C)cc21 | 3.6*
Nc1nc(NC(=O)CCCC(=O)O)nn1-c1ccccc1 | 16*
COc1ccc(N2C(=O)C3ON(c4ccccc4)C(c4cc(Br)ccc4O)C3C2=O)cc1 (stereo not drawn) | 2.5
Nc1ncc2c(n1)CC(c1ccccc1)CC2=O (stereo not drawn) | 0.67
CSC(SC)=C(C#N)c1ccccc1 | -0.73
COC(=O)c1cnc(OC)c([N+](=O)[O-])c1 | -0.89
CCCCCCCCNC(C)C(O)c1ccc(SC(C)C)cc1 (stereo not drawn) | 33
COc1ccc(S(=O)(=O)NC(C)(C)CO)cc1-c1nnc2c3ccccc3c(C)nn12 | 0.35
COc1ccc(OCc2nc3c4c5c(sc4ncn3n2)CCCCC5)cc1 | 4.2*
COC(=O)c1sc(-c2ccccc2)cc1NC(=O)C(Cl)(Cl)Cl | 2.1
Nc1cc(=O)[nH]c(SCc2nc(-c3cccs3)no2)n1 | 2.5
Cc1onc(-c2ccccc2Cl)c1C(=O)OCC(=O)c1ccc(Br)cc1 | 3.9*
COc1ccc(C2=NN3C(C2)c2cc(Br)ccc2OC3c2cccnc2)cc1 (stereo not drawn) | 4.2*
SMILES | Dicer inh
CCCCNC(=O)O/N=C/c1csc([N+](=O)[O-])c1 | 0.16
O=C1c2ccccc2C(=O)N1CC1CN(CC(O)C(F)(F)F)CCO1 (stereo not drawn) | 0.07
O=C(OCc1ccccc1)C1=NNC2C(=O)N(c3ccccc3)C(=O)C12 (stereo not drawn) | -0.53
O=C(CSc1n[nH]c(=O)n1-c1ccccc1C(F)(F)F)c1ccc([N+](=O)[O-])cc1 | -0.46
O=C(O)c1cccc2cccc(S(=O)c3cccc4cccc(CO)c34)c12 (stereo not drawn) | -0.7
COC(=O)c1cc(S(=O)(=O)C(C)C)c(S(C)(=O)=O)s1 | -0.98
O=C1/C(=C/c2ccc(Cl)cc2)COc2ccccc21 | -1.7
C=CCOC(=O)c1sc(N2C(=O)c3oc4ccccc4c(=O)c3C2c2cccc(O)c2)nc1C (stereo not drawn) | -0.66
Cc1ccc(C)c(S(=O)(=O)Nc2cc(Cl)c3oc(=O)sc3c2)c1 | 12*
CC1=CC(C)(C)N(S(=O)(=O)c2ccc(F)cc2)c2ccc(C)cc21 | -0.75
O=S(=O)(Nc1ccccc1Cl)c1ccc(F)cc1 | -0.45
Clc1ccc(-n2nnc(/C=C/C=C/c3ccccc3)n2)cc1 | -0.61
Cc1nc2ccc(C(F)(F)F)cc2nc1C | 3.5*
Cc1cc(C)cc(NS(=O)(=O)c2ccc3[nH]c(=O)[nH]c3c2)c1 | -0.23

Source: PubChem (Center for Chemical Genomics, University of Michigan)
